TDP1 inh: qHTS Assay for Inhibitors of Tyrosyl-DNA Phosphodiesterase (TDP1). Tyrosyl-DNA phosphodiesterase 1 (Homo sapiens), Q9NUW8. Potency, µM (doses to about 130 µM), inactives show at the highest dose activity change, negative = inhibition, actives largely listed as inhibitors. 350,000 tested, 0.28% active. recombinant TDP1, AlphaScreen DNA substrate cleavage; further: potency means the concentration at half of the fitted maximal effect; nearly all actives have a fitted effect of over 40% in size
Target sequence (Q9NUW8 whole entry, looked up): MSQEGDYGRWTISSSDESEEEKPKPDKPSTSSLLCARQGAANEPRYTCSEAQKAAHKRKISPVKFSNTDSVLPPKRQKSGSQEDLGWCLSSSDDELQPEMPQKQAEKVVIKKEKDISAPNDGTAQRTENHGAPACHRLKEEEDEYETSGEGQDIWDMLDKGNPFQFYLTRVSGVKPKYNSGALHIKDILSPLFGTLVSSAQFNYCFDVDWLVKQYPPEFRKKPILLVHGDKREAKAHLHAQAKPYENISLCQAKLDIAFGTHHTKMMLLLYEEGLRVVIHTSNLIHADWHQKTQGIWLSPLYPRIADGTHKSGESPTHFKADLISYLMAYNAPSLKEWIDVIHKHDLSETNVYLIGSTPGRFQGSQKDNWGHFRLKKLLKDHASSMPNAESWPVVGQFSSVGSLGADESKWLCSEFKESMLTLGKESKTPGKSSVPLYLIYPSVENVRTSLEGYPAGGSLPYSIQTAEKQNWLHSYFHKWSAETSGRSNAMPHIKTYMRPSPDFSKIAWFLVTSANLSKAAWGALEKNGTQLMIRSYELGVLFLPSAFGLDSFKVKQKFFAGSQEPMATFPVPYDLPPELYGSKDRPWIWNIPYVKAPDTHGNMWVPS
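E. coli-derived human Tdp1, 1 nM final. Cpd preinc 15 min RT; substrate 15 nM final, 5 min RT; AS bead mix 10 ug/ml final, 10 min RT. Signal loss = tyrosine-FITC cleavage. No-enzyme wells = max signal.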
IL-1B inflam inh: qHTS for Inhibitors of Inflammasome Signaling: IL-1-beta AlphaLISA Primary Screen; activity change, % at 57.5 µM; 360,000 tested, 4.7% active; THP-1 LPS/ATP IL-1B secretion, AlphaLISA, 16 h; active compounds read low; in the data active means activity change below about -50%; inconclusive means mostly about -30% to -49%
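THP-1 cells pretreated 1 hr with compounds (up to 57.5 uM final), then stimulated with LPS (250 ng/mL final) plus ATP (1.25 mM final); secreted IL-1B measured by AlphaLISA after 16 hr, decreased signal indicating inhibition.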
Giardia killer: Small Molecules that selectively kill Giardia lamblia: qHTS | 340,000 tested, 0.15% active | activity change, % at 7.66 µM, hits read low | Giardia lamblia trophozoite viability | AID 540267, 2011; in the data active means activity change below about -80%; inconclusive means between about -30% and that limit;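 further: parasites exposed to compound for two days anaerobically before the ATP read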
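Giardia lamblia trophozoites (100 cells/well) were incubated with compounds for 48 h at 37 deg C under anaerobic conditions. Viability was read as ATP content by one-step luminescence after 15-30 min at room temperature.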
DT40 TDP1 no CPT: qHTS for Inhibitors of human tyrosyl-DNA phosphodiesterase 1 (TDP1): qHTS in cells in absence of CPT | Potency, µM (series often up to 46.2 µM), for inactives: top-dose activity change, negative = growth inhibition, actives largely listed as inhibitors | DT40 Tdp1-/- hTDP1 cells, no CPT, ATP luminescence, 48 h | 420,000 tested, 15% active; further: potency means the concentration at half of the fitted maximal effect; nearly all actives have a fitted effect of over 55% in size
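Growth of hTDP1-complemented DT40 Tdp1-knockout cells is measured by ATP luminescence after at least 48 hr compound exposure at 37 °C, with DMSO substituting for the 20 nM CPT used in the parallel screen.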
ELG1 DNA repair: qHTS screen for small molecules that inhibit ELG1-dependent DNA repair in human embryonic kidney (HEK293T) cells expressing luciferase-tagged ELG1; Potency, µM (highest dose often 46.1 µM), for the others: top-dose activity change, negative = inhibition, most hits filed as inhibitors; AID 504467, 2011; 330,000 tested, 2.3% active; HEK293T ELG1-luciferase reporter, luminescence, 16 h; DNA damage induced by 5-fluorouridine; further: potency means the concentration at half of the fitted maximal effect; nearly all actives have a fitted effect of over 55% in size
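Reporter activity after DNA damage by 5-fluorouridine is monitored. Compound-treated cells incubate 16 hr at 37 °C, then ONE-Glo is added for 30 min before luminescence reading.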
TDP1 cell CPT: qHTS for Inhibitors of human tyrosyl-DNA phosphodiesterase 1 (TDP1): qHTS in cells in presence of CPT; chicken DT40 Tdp1-/-;hTDP1 cells + 20 nM CPT, ATP luminescence, 48 h; Potency, µM (titrated, usually from 46.2 µM), for the others: at the highest dose activity change, negative = growth inhibition, actives largely listed as inhibitors; 420,000 tested, 12% active; further: potency means the concentration at half of the fitted maximal effect; nearly all actives have a fitted effect of over 55% in size
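Chicken DT40 Tdp1-/- cells complemented with human TDP1, 400 cells/well, exposed to compounds plus 20 nM camptothecin for at least 48 h at 37 C; viability read as ATP content by CellTiter-Glo luminescence.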
An asterisk follows results filed as active; ? = inconclusive; nt = no result given; [ ] = another dose, or the depositor's remark. Compounds with a hit are over-represented: about 19% of the library has one in this group of screens. Unless noted, the call rests on the fitted dose curve; in most records, active means well fitted curve in the direction sought with a large enough effect; inconclusive means small, poorly fitted or top-dose-only effect, or another doubt; inactive means no such curve, though single readings can be large; an effect the other way counts as inactive or inconclusive. On the % scale 0 is the no-effect control and ±100 the full control effect.

SMILES	TDP1 inh	IL-1B inflam inh	Giardia killer	DT40 TDP1 no CPT	ELG1 DNA repair	TDP1 cell CPT
Cc1ccc(C(=O)Nc2nnc(S(=O)(=O)N3c4ccccc4CC3C)s2)cc1 (stereo unspecified)	0%	nt	nt	23µM*	nt	?
CC1CCCN(Cc2ccc(OCc3ccccc3)cc2)C1 (stereo unspecified)	nt	-25	-17	?	?	-23%
COc1ccc(/C=N/NS(=O)(=O)c2ccccc2)cc1OS(=O)(=O)c1ccccc1	7%	9	-8	-25%	-13%	-12%
CCN1C(=O)[C@@H]2[C@@H](c3ccc(-c4ccc(C(C)=O)cc4)cc3)N3CCCC[C@@]3(C(=O)OC)[C@@H]2C1=O	-2%	0	-4	18µM*	?	16µM*
CCCCC(=O)NC(c1ccco1)c1cc(Cl)c2cccnc2c1O (stereo unspecified)	6%	92	15	16µM*	15%	?
COc1ccccc1N1CCN(c2ccc([N+](=O)[O-])cc2Cl)CC1	-1%	0	15	12µM*	?	15µM*
CCc1ccc(C2c3[nH]c4ccccc4c3CCN2C(=O)c2ccc(=O)n(C)n2)cc1 (stereo unspecified)	6%	30	-18	?	?	?
Cc1ccc(C(=O)N2CCN(S(=O)(=O)c3ccccc3)CC2)s1	1%	-2	-1	-26%	-7%	-11%
COc1ccc(CNC(=O)c2cc3cc(OC)ccc3oc2=O)cc1	-3%	15	-1	12µM*	-17%	18µM*
COc1cc2c(C(=O)Nc3ccc4c(c3)OCO4)cn(CC(C)C)c(=O)c2cc1OC	8%	nt	nt	nt	9.2µM*	nt
O=C(COc1ccccc1F)Nc1ccc2c(c1)OCCO2	-2%[0.0935 µM]	6	-19	-13%	?	4%
Cc1ccc(CNC(=O)CCSCc2cnn(-c3ccccc3)c2-n2cccc2)cc1	3%	nt	nt	15µM*	nt	18µM*
OCC1(Cc2ccccc2C(F)(F)F)CCN(Cc2ccccc2)CC1	5%	-61*	10	?	-2%	?
O=C1C=C[C@@H](O)[C@H]2[C@@H]3C(=O)N(c4cccc(Oc5ccccc5)c4)C(=O)[C@@H]3CC[C@H]12	4%[21 µM]	nt	nt	nt	nt	nt
Cc1ccc(NC(=O)Cn2cnc3c2c(=O)n(C)c(=O)n3C)cc1C	0%	nt	nt	-24%	nt	-16%
COc1ccc(-c2csc(-c3c(N)c(C(=O)c4ccccc4)n4ccccc34)n2)cc1OC	5%	nt	nt	2.3µM*	nt	4.1µM*
CN(Cc1ccc(Cl)cc1Cl)C(=O)C1CSC2(C)CCC(=O)N12 (stereo unspecified)	nt	4	nt	16µM*	nt	13µM*
CSc1nnc2c(n1)OC(c1cccc(O)c1Cl)Nc1ccccc1-2 (stereo unspecified)	1%	nt	nt	?	nt	-10%
